Test results from PubChem BioAssay (Tox21).
Records with an inconclusive call do not appear. A number with no mark means an inactive call. Activity calls are given as the source filed them. The call rests on the fitted dose curve.
On the % scale 0 is the no-effect control and ±100 the full control effect; potency means the concentration at half of the fitted maximal effect.

Experiment: qHTS assay to identify small molecule agonists of the endoplasmic reticulum stress response signaling pathway - cell viability counter screen (AID 1159517); further: nearly all actives have a fitted effect of over 50% in size
Conditions: ESRE-bla HeLa viability, CellTiter-Glo luminescence, 5 h; series mostly up to 61 µM; activity change, negative = cytotoxicity: at the top concentration
Source text: U.S. Tox21 Program National Center for Advancing Translational Sciences [NCATS] NIH Chemical Genomics Center [NCGC] U.S. Environmental Protection Agency [EPA] National Institutes of Environmental Health Sciences [NIEHS] National Toxicology Program [NTP] U.S. Food and Drug Administration [FDA] Tox21 Assay Overview: Endoplasmic Reticulum (ER) plays an important role in cellular signaling, protein folding/maturation, stress response, lipid biosynthesis, calcium storage and release etc. Under stress conditions, proteins in ER misfold or unfold, and leading to the expression of ER stress responsive genes. ER stress has been associated with a variety of pathophysiological conditions such as cancer, inflammation, neurodegenerative diseases, diabetes, ischemic heart disease etc. To identify the compounds that induce ER stress response, an ER stress reporter cell line, CellSensor ESRE-bla HeLa (Life Technologies, Carlsbad, CA) containing a beta-lactamase reporter gene under control of the Endoplasmic reticulum Stress Response Element (ESRE) was used to screen Tox21 10K compound library. The cytotoxicity of the Tox21 compound library against the ESRE-bla HeLa cell line was tested in parallel by measuring cell viability using the CellTiter-Glo assay in the same wells.
Tox21 Assay Protocol Summary: ESRE-bla HeLa cells were dispensed at 1,500 cells/6 uL of assay medium per well into black wall/clear-bottom 1536-well plates using a Multidrop Combi (ThermoFisher Scientific, Waltham, MA) dispenser. After the assay plates were incubated at 37 C and 5% CO2 for an overnight, 23 nL of compounds dissolved in DMSO, positive controls or DMSO only was transferred to the assay plate by a Pintool station (Kalypsys, San Diego, CA). The assay plates were incubated at 37 C and 5% CO2 for 5 hr. One uL of LiveBLAzer B/G FRET substrate (Life Technologies) was added using a FRD (Flying Reagent Dispenser, Aurora Discovery, San Diego, CA) and the plates were incubated at room temperature for 2 hr. Fluorescence intensity (405 nm excitation, 460 nm and 530 nm emissions) was measured using an Envision plate reader (PerkinElmer, Shelton, CT). For cytotoxicity, 4 ul/well of CellTiter-Glo reagent was added into the assay plates using an FRD. After 30 min incubation at room temperature, the luminescence intensity was measured using a ViewLux plate reader (PerkinElmer).
In the case of `CC(=O)[O][Pb]([c]1ccccc1)([c]1ccccc1)[c]1ccccc1`, the Potency is reported as 24.5 µM (active).
In the case of `Brc1ccc(Oc2ccc(Br)cc2Br)c(Br)c1`, the “activity change, negative = cytotoxicity” value is reported as -27.6%.
For `O=C(Nc1ccc(F)cc1F)c1cccnc1Oc1cccc(C(F)(F)F)c1`, the “activity change, negative = cytotoxicity” value was 1.17% [at 78.8 µM].
With `Cc1ccccc1OP(=O)(Oc1ccccc1C)Oc1ccccc1C` the “activity change, negative = cytotoxicity” value was -17.3% [at 78.8 µM].
For `O=C(N[C@@H]1N=C(c2ccccc2F)c2cccc3c2N(CC3)C1=O)c1cc2ccccc2[nH]1`, the “activity change, negative = cytotoxicity” value was -13%.
With `C=CC(=O)[O][Sn]([CH2]CCC)([CH2]CCC)[CH2]CCC` the Potency was 0.977 µM (active).
For `CC(C)[C@@H](Nc1ccc(C(F)(F)F)cc1Cl)C(=O)OC(C#N)c1cccc(Oc2ccccc2)c1` (stereo not given in full), the “activity change, negative = cytotoxicity” value was 0.0224%.
For `[Cl-].[Cl-].[Sn+2]`, the “activity change, negative = cytotoxicity” value was -0.139%.
For `C=CCBr`, the “activity change, negative = cytotoxicity” value was 12.4% [at 78.8 µM].
For `O=C(O)[C@H](O)[C@@H](O)C(=O)O`, the “activity change, negative = cytotoxicity” value was -4.76%.
For `O=C(O)CCCCCCNC1c2ccccc2CCc2ccccc21`, the “activity change, negative = cytotoxicity” value was 17.3%.
In the case of `CC(C)Br`, the “activity change, negative = cytotoxicity” value is reported as -2.31%.
In the case of `CNC(C)(C)Cc1ccccc1`, the “activity change, negative = cytotoxicity” value is reported as -2.98%.
In the case of `CC(C)(C)c1ccc(OP(=O)(Oc2ccccc2)Oc2ccccc2)cc1`, the “activity change, negative = cytotoxicity” value is reported as -9.4% [at 78.8 µM].
For `Oc1cc(Cl)c(Cl)c(Cl)c1Cl`, the “activity change, negative = cytotoxicity” value was -24.2%.
For `O=S1(=O)OCC2C(CO1)C1(Cl)C(Cl)=C(Cl)C2(Cl)C1(Cl)Cl` (stereo not given), the “activity change, negative = cytotoxicity” value was -4.06%.
With `Cc1c([N+](=O)[O-])cc2c(c1[N+](=O)[O-])C(C)(C)CC2(C)C` the “activity change, negative = cytotoxicity” value was -28.1%.
With `CC(C)c1c(CN(C)C(C)Cc2ccccc2)n(C)n(-c2ccccc2)c1=O` (stereo not given) the “activity change, negative = cytotoxicity” value was 13.6%.
With `COC(=O)c1cc(Oc2ccc(Cl)cc2Cl)ccc1[N+](=O)[O-]` the “activity change, negative = cytotoxicity” value was 1.08%.
With `CSSC` the “activity change, negative = cytotoxicity” value was 0.874% [at 78.8 µM].
In the case of `CCO/N=C(\CC)C1=C(O)CC(c2c(C)cc(C)cc2C)CC1=O` (stereo not given), the “activity change, negative = cytotoxicity” value is reported as -9.23%.
In the case of `CC(=O)[O-].CC(=O)[O-].CC(=O)[O-].[Sb+3]`, the activity change, negative = cytotoxicity is reported as -11.4% [at 6.95 µM].
In the case of `O.O.O.O.O.O.O=S(=O)([O-])[O-].[Ni+2]`, the “activity change, negative = cytotoxicity” value is reported as -22.5%.
With `CCC(C)Nc1c([N+](=O)[O-])cc(C(C)(C)C)cc1[N+](=O)[O-]` (stereo not given) the “activity change, negative = cytotoxicity” value was -23%.
In the case of `O=[N+]([O-])C(Br)Br`, the Potency is reported as 55 µM (active).
With `COC(=O)c1ccccc1S(=O)(=O)NC(=O)Nc1nc(C)nc(OC)n1` the “activity change, negative = cytotoxicity” value was 8.52%.
For `Nc1cc(Cl)ccc1Cl`, the “activity change, negative = cytotoxicity” value was 3.59%.
In the case of `C=C(C)C(=O)[O][Sn]([CH2]CCC)([CH2]CCC)[CH2]CCC`, the Potency is reported as 0.692 µM (active).
For `O=C1C(Cl)=C(Cl)C(=O)C(Cl)=C1Cl`, the Potency was 54.8 µM (active).
In the case of `CCOP(=O)(Sc1ccccc1)Sc1ccccc1`, the “activity change, negative = cytotoxicity” value is reported as 9.15%.
With `COc1ccc2[nH]cc(CCN(C(C)C)C(C)C)c2c1` the “activity change, negative = cytotoxicity” value was 2.66% [at 78.8 µM].
With `O=C(N[C@H]1N=C(c2ccccc2F)c2cccc3c2N(CC3)C1=O)c1cc2ccccc2[nH]1` the “activity change, negative = cytotoxicity” value was -2.98%.
With `O=c1[nH]c2cc(Cl)ccc2n1C1CCNCC1` the “activity change, negative = cytotoxicity” value was 2.88%.
In the case of `C=CCOC(=O)c1ccccc1N`, the “activity change, negative = cytotoxicity” value is reported as 7.56% [at 78.8 µM].
With `O=[N+]([O-])c1cc(C(F)(F)F)c(Cl)c([N+](=O)[O-])c1Nc1ncc(C(F)(F)F)cc1Cl` the Potency was 12.3 µM (active).
For `ClCBr`, the “activity change, negative = cytotoxicity” value was 17.9% [at 78.8 µM].
With `[O-][Cl+3]([O-])([O-])O` the “activity change, negative = cytotoxicity” value was 8.84% [at 78.8 µM].
With `CC1(C)C(C=C(Cl)Cl)C1C(=O)OC(C#N)c1ccc(F)c(Oc2ccccc2)c1` (stereo not given) the “activity change, negative = cytotoxicity” value was 3.87%.
In the case of `CN(C)C(=S)SSC(=S)N(C)C`, the “activity change, negative = cytotoxicity” value is reported as -28.2%.
With `ClC1=C(Cl)[C@]2(Cl)[C@@H]3[C@H]4C[C@H]([C@@H]5O[C@H]45)[C@@H]3[C@@]1(Cl)C2(Cl)Cl` the “activity change, negative = cytotoxicity” value was -0.278%.
